Inconclusive results are not listed. Entries that show only a call come without a potency. Unmarked numbers belong to inactive results. Activity calls are given as the source filed them. Calls follow the shape of the dose curve; as a rule, active = well fitted cell-killing curve with a large enough effect in the repeat runs; inconclusive = weak or mixed curves, or effect the other way; inactive = flat fitted curve, though single readings scatter.
Assay: qHTS assay to identify small molecule antagonists of the estrogen receptor alpha (ER-alpha) signaling pathway using the BG1 cell line in the presence of 0.1 nM 17-beta-estradiol - cell viability counter screen (AID 1259241); also: nearly all actives have a fitted effect of over 40% in size
Settings: VM7Luc4E2 (BG1) viability, CellTiter-Fluor protease, 22 h, 0.1 nM estradiol agonist added; series mostly up to 92.4 µM
Method in brief: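 VM7Luc4E2 cells (endogenous ER-alpha, 4×ERE-luciferase), hormone-starved 5 days in charcoal-stripped FBS, were treated with compounds plus 0.1 nM 17beta-estradiol for 22 hr at 37C; viability read in same wells as CellTiter-Fluor live-cell protease fluorescence.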
In the case of `Cc1ccc(-c2ccccc2)cc1`, the Potency is reported as “inactive”.
For `CC1=CCC(=C(C)C)CC1`, the Potency was “inactive”.
For `S=C([S-])NCCNC(=S)[S-].S=C([S-])NCCNC(=S)[S-].[Mn+2].[Zn+2]`, the Potency was “inactive”.
For `C=Cc1ccccc1C=C`, the Potency was “inactive”.
For `COC(=O)Nc1nc2ccc(C(=O)c3ccccc3)cc2[nH]1`, the Potency was “inactive”.
With `CCc1oc2ccccc2c1C(=O)c1cc(I)c(O)c(I)c1` the Potency was “inactive”.
For `CC(C)CCCCCOC(=O)CCS`, the Potency was “inactive”.
In the case of `CCOC(=O)NNc1ccc(N(CC)CC(C)O)nn1` (centres undefined), the Potency is reported as “inactive”.
`NC[C@H]1O[C@H](O[C@H]2[C@H](O[C@@H]3O[C@H](CO)[C@@H](O)[C@H]3O)C(O)[C@H](N)C[C@@H]2N)[C@H](N)[C@@H](O)[C@@H]1O` (some centres undefined) showed an activity change, negative = cytotoxicity of 2.08% [at 8.39 µM].
In the case of `COc1cc2nc(N3CCN(C(=O)c4ccco4)CC3)nc(N)c2cc1OC`, the activity change, negative = cytotoxicity is reported as 2.36% [at 19 µM].
In the case of `CC(C(=O)O)c1ccc2c(c1)[nH]c1ccc(Cl)cc12` (centres undefined), the Potency is reported as “inactive”.
In the case of `Fc1ccc(C(c2ccc(F)cc2)N2CCNCC2)cc1`, the Potency is reported as “inactive”.
In the case of `C#C[C@]1(OC(C)=O)CC[C@H]2[C@@H]3CCC4=C[C@@H](OC(C)=O)CC[C@@H]4[C@H]3CC[C@@]21C`, the Potency is reported as “inactive”.
In the case of `CC1(C)CC(O)CC(C)(C)N1`, the Potency is reported as “inactive”.
With `O=c1[nH]c(=O)n([C@H]2C[C@H](O)[C@@H](CO)O2)cc1F` the Potency was “inactive”.
For `Cc1cc(-c2ccc(N=Nc3cc(S(=O)(=O)O)c4ccccc4c3N)c(C)c2)ccc1N=Nc1cc(S(=O)(=O)O)c2ccccc2c1N`, the Potency was “inactive”.
In the case of `COC(C)=O`, the Potency is reported as “inactive”.
In the case of `OC/C=C/CO`, the Potency is reported as “inactive”.
With `Nc1ccc(C(=O)O)c(O)c1` the Potency was “inactive”.

From PubChem BioAssay (Tox21)
